KDM5B inh = Primary screen for KDM5B Histone Demethylases FDH-coupled qHTS. 220,000 tested, 2.6% active. Lysine-specific demethylase 5B (Homo sapiens), Q9UGL1. KDM5B demethylase, FDH-coupled NADH fluorescence (FDH is formaldehyde dehydrogenase). Potency, µM (series often up to 57.7 µM), hits mostly inhibitors; active = well fitted inhibition curve with a large enough effect; also: 0% is about no effect; nearly all actives have a fitted effect of over 70% in size
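Inhibition is measured as reduced NADH fluorescence generation from FDH coupling to formaldehyde release. Truncated KDM5BΔAP at 200 nM final acts on H3K4me3 peptide (12.5 µM in substrate mix) in pH 7.5 HEPES buffer with Tween-20, 30 min, room temperature.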
The depositor's hits bear a star; i = inactive. Many of the other results were omitted from the sample, so hits are more common in it than they were. Potency is read from the fitted curve at half-maximal effect.

SMILES	KDM5B inh
Cc1ccc(CN2C[C@@H](CO)[C@H](NC(=O)c3cccnc3)C2)cc1	i
Cn1c(=O)cc(OCC(=O)N2CCN(c3ccc(F)cc3)CC2)c2ccccc21	i
Cc1ccc(C2Cn3nnc(C(=O)N4CCC(C(=O)NCc5cccc(F)c5)CC4)c3CO2)cc1 (stereo not given)	i
CCOCCn1c(CN2CCc3ccccc3C2)nc2c1c(=O)n(C)c(=O)n2C	i
O=C(Cc1cccc(Cl)c1)NCC1COc2ncncc2C(=O)N1CC1CC1 (stereo not given)	i
Cn1nc(C2CCCN2)c2c(C(=O)NCc3ccc(F)cc3)cc(C3CC3)nc21 (stereo not given)	79.4µM*
CC1(C)CC2(CCO1)OC(=O)CC2C(=O)Nc1ccc(Br)cc1 (stereo not given)	i
O=C(CSc1n[nH]c(-c2ccccc2F)n1)Nc1ccc2c(c1)OC1(CCCCC1)O2	i
O=C(Nc1cccnc1)N1CCN(c2cnccn2)CC1	i
CNCCN1C(=O)CC[C@H]2CN(C(=O)CCCn3cnnn3)CC[C@H]21	i
Cc1cccc(NC(=O)N2C[C@@H](Oc3cccnc3)C[C@@H]2C(=O)N2CCOCC2)c1	i
O=C(c1ccco1)N1CCN(Cc2ccc3c(c2)CCO3)CC(O)C1 (stereo not given)	i
COc1nccnc1NC1CCN(S(=O)(=O)c2ccccc2)CC1	25.1µM*
NC(=O)CSc1ccc(C(F)(F)F)cn1	i
COc1ccccc1C(=O)Nc1ccc2oc(-c3ccccc3F)cc(=O)c2c1	i
O=C(NC(Nc1cccc(C(F)(F)F)c1)C(=O)c1ccccc1)c1ccc(Cl)cc1 (stereo not given)	i
CCN(CC)CCNC(=O)Cn1ncc2c3ccccc3n(Cc3ccc(Cl)cc3)c2c1=O	i
COc1cc2c(cc1OC)CN(C(=O)CCOc1ccccc1)CC2	i
CC(=O)Nc1ccc(NC(=O)CSc2nc3ccccc3c(=O)[nH]2)cc1	i
CCN(CC)C(=O)[C@@H]1C[C@H](N)CN1C(=O)c1cc2ccccc2n(C)c1=O	31.6µM*
O=C(NCc1cccs1)c1cc2ccccc2oc1=O	i
C=CCSc1nnc(NC(=O)c2cc(=O)c3c(C)cc(C)cc3o2)s1	i
COCCCNC(=O)C1c2ccccc2C(=O)N(CC(C)C)C12CCCCC2 (stereo not given)	i
COc1ccccc1NS(=O)(=O)c1cccc(C(=O)NCc2ccccn2)c1	i
COc1ccccc1CC(=O)N1CCc2c(nc[nH]c2=O)C1	i
SMILES	KDM5B inh
Cc1ccc(C(=O)N2CCN(Cc3ccc(Cl)cc3)CC2)cc1C	i
O=C(CCC1CCCN(S(=O)(=O)c2ccccc2)C1)NCc1ccc(Cl)cc1 (stereo not given)	i
Cc1cc(F)ccc1NC(=O)CN(C)S(=O)(=O)c1ccc(C(=O)N2CCOCC2)s1	i
COc1ccc(NC(=O)N2CCC3(CCNCC3)C2)cc1	i
Cc1ccc(-c2nocc2CCC(=O)O)cc1	i
O=C(O)C[C@@H]1CCN(C(=O)c2ccc(C(F)(F)F)cc2)C[C@@H]1CCN1CCCCC1	i
CC(=O)Nc1cccc(-c2cc3c(ccn3C)c(C(=O)NCCc3cnc[nH]3)n2)c1	i
CCN1CCN(CCN2CC3(CCN(C(=O)[C@H](C)NC)CC3)OC2=O)CC1	i
COCCCNC(=O)Cc1csc2nc(C)c(-c3cc(C)n(-c4ccccc4F)n3)c(=O)n12	28.2µM*
COc1cccc(-c2ncc3c(n2)OCCN(CC2CC2)C3=O)c1OC	i
C[C@H](NC(=O)[C@H](Cc1ccccc1)NC(=O)c1cc2cc(Cl)ccc2n1C)C(=O)O	i
O=C(Nc1cccc(C(F)(F)F)c1)c1nc2c(o1)CCN(Cc1cccs1)CC2	31.6µM*
COc1ccc(CN2CCNc3cc(-c4ccccc4)ncc3C2)cc1O	i
CC(C)(C)CC(=O)N1CCC2(CC1)OCCN2S(=O)(=O)c1ccccc1	i
C[C@@H](N)C(=O)N1CCC(C(=O)Nc2cccc(-c3cccc(Cl)c3)c2)CC1	i
COc1ccc(CCNC(=O)c2cnc3ccc(C)cn3c2=O)cc1OC	i
CC(C)c1noc(-c2cccn3c(CNC(=O)Cc4ccc(F)cc4)nnc23)n1	14.1µM*
Fc1ccccc1CN1CCNc2cc(Nc3ccccc3)ncc2C1	i
C[S+](=O)([O-])Nc1cccc(-c2cc3c(ccn3Cc3ccncc3)c(N3CCOCC3)n2)c1	3.16µM*
CCN1CCN(C(=O)C2CCCN(Cc3cccnc3)CCC(=O)NCC2)CC1 (stereo not given)	i
COc1cc(NC(=O)c2cc3c(N4CCSCC4)nc(C)cn3n2)cc(OC)c1OC	22.4µM*
CN(C(=O)CN1CCN(Cc2ccccc2)CC1)c1ccccc1C(=O)NCc1ccco1	i
Cc1ccc(-c2ccc3nnc(CNC(=O)CSc4ccncc4)n3n2)cc1	28.2µM*
Cc1nnc2n1CCC(N(C)C(=O)NC1CCCC1)CC2 (stereo not given)	i
COc1ccc(CN(C)c2ccc(-c3nc(-c4ccccc4)no3)cc2[N+](=O)[O-])cc1	i
SMILES	KDM5B inh
O=C(Nc1ccc2nc[nH]c(=O)c2c1)c1ccc(Br)cc1	i
Cc1ccc(C(=O)N2CCN(c3nnc4ccccn34)CC2)cc1C	25.1µM*
CN(C)S(=O)(=O)N1CCCC(c2nc(-c3ccccc3)no2)CCNC(=O)CC1 (stereo not given)	i
Cc1cc(N2CCOCC2)nc(Nc2ccc(NC(=O)c3ccccc3)cc2)n1	i
CN(Cc1cnc2ccccc2n1)C(=O)Cc1c[nH]c(=O)n(C)c1=O	i
CN(CCc1ccccn1)C(=O)C1CCCN(c2cnn(Cc3ccccc3)c(=O)c2)C1 (stereo not given)	i
COc1ccc(-c2cc(C(=O)NCCC(=O)N3CCOCC3)c3ccccc3n2)cc1OC	i
O=C(Cn1cccc1-c1nc(-c2ccccc2)no1)Nc1cccc(Cl)c1	i
Cc1cc(C(=O)N2[C@@H]3CC[C@H]2CC(NC(=O)c2ccncc2)C3)nn1C (stereo not given in full)	i
CN1C(=O)N(c2nnc(C(C)(C)C)s2)C(=O)C1c1ccccc1 (stereo not given)	i
O=C(OCC1CCCCC1)c1nn(-c2ccccc2)c(=O)c2ccccc12	i
O=C(CCc1ccc2c(c1)CN(C(=O)C1CC1)CCO2)NCc1cc(F)cc(F)c1	i
COc1ccc2cc(C(=O)N3CCC(Cc4ccc(C(=O)NC5CC5)cc4)CC3)[nH]c2c1	35.5µM*
O=C1c2cncnc2OCC(CNC(=O)C2(c3ccccc3)CC2)N1Cc1ccccc1 (stereo not given)	i
Cc1ccc(NC(=O)CCc2c(C)nn(-c3ccc(N4CCOCC4)nn3)c2C)c(C)c1	i
CCNC(=O)N1CCC(n2nccc2NC(=O)CCCc2ccccc2)CC1	i
CCCCCCCNCc1ccc(C)s1	i
CSc1cccc(NC(=O)c2ccccc2SC)c1	i
O=C1c2cc(N3CCOCC3)nc(-c3ccccc3Oc3ccccc3)c2CN1C1COC1	28.2µM*
Cc1noc(-c2ccc(OCc3ccc(F)cc3)cc2O)c1-c1ccccc1	i
CN(c1ccc(F)cc1)S(=O)(=O)N1CCCC(C(=O)NCc2cccc(Br)c2)C1 (stereo not given)	i
COc1ccc(-c2cc3nc4c(c(=O)n3[nH]2)CN(C(=O)CCCc2nc3ccccc3s2)CC4)cc1	31.6µM*
CNC(=O)NC[C@H]1CCN(Cc2cc(OC)cc(OC)c2)C[C@H]1N(C)C	i
CN1CCC([C@@H]2CN(C(=O)c3ccc4[nH]ccc4c3)C[C@H]2C(N)=O)CC1	i
COc1ccc2c(c1)c(CN1CCc3nn(C)c(=O)n3CC1)cn2C	31.6µM*
Cc1cc(C)c2c(CC(=O)Nc3ccc(F)cc3)coc2c1	i

Source: PubChem BioAssay (National Center for Advancing Translational Sciences (NCATS))
